Screens (PubChem)
POLB inh – inhibitors of human DNA polymerase beta; Pol beta primer extension/strand displacement, fluorescence kinetic; Potency, µM (series often up to 114 µM), actives largely listed as inhibitors; hit rate 1.3% among 340,000; P06746
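10 nM enzyme + cpd, 15 min RT; start with substrate 50 nM final; read 0 min and after 10 min RT. Corrected, normalized data; 4-parameter Hill curve fit.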
POLI inh – blocks human DNA polymerase iota activity; Pol iota fluorescent replication assay, 10 min; Potency, µM (top dose mostly 115 µM), most hits filed as inhibitors; hit rate 1% among 390,000
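Fluorescent replication assay read twice, at 0 min and 10 min after adding 50 nM (final) substrate. Enzyme (10 nM) and compounds were first incubated 15 min at room temperature; enzyme-free buffer wells were negative controls.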
FEN1 inh – human FEN1 inhibition; Potency, µM (titrated, usually from 114 µM), most hits filed as inhibitors; P39748; hit rate 0.35% among 390,000; AID 588795; Recombinant FEN1 flap cleavage, fluorescence, 15 min; note: nearly all actives have a fitted effect of over 65% in size
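Concentration–response screening of FEN1 (10 nM): 15 min compound preincubation at room temperature, reaction started with 50 nM substrate and read at 0 and 15 min. Corrected, normalized data were fitted by a four-parameter Hill equation.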
POLH inh – DNA polymerase eta (human) inhibition. Q9Y253. recombinant Pol eta, fluorescent DNA replication assay. Potency, µM (top dose mostly 114 µM), most hits filed as inhibitors. hit rate 1.2% among 390,000
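Pol eta at 10 nM preincubated with compounds 15 min at room temperature; reaction started with fluorescent substrate (50 nM final) and read kinetically at 0 and 10 min.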
Pol kappa inh – blocks human DNA polymerase kappa activity; hit rate 0.53% among 400,000; purified Pol kappa, fluorescent DNA synthesis assay, 10 min; AID 588579; Q9UBT6; Potency, µM (top dose mostly 107 µM), hits mostly inhibitors
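First, compounds were pin-transferred onto 10 nM Pol kappa. After 15 min at room temperature, substrate was added to 50 nM final. Fluorescence was then measured kinetically at 0 and 10 min.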
WRN inhibitor – WRN helicase (human) inhibition; hit rate 0.46% among 360,000; WRN helicase unwinding, fluorescent forked duplex, kinetic; Potency, µM (series often up to 114 µM), hits mostly inhibitors; note: nearly all actives have a fitted effect of over 55% in size
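Fluorescence dequenching readout, ex 525 nm/em 598 nm, kinetic mode: forked duplex DNA (100 nM final) with adjacent fluorophore and quencher unwound by WRN (20 nM final) with 2 mM ATP. Compound preincubation 15 min, room temperature.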
Hits are given with their value; – = inactive; ? = inconclusive; · = no result shown; [ ] = another dose, or the depositor's remark. Hits are enriched below; roughly 2.4% of the tested compounds scored in any of these assays. Calls come from the whole dose curve; as a rule, active = well fitted curve in the direction sought with a large enough effect; inconclusive = small, poorly fitted or top-dose-only effect, or another doubt; inactive = no such curve, though single readings can be large; an effect the other way counts as inactive or inconclusive.

SMILES	POLB inh	POLI inh	FEN1 inh	POLH inh	Pol kappa inh	WRN inhibitor
COc1cccc(N2[C@@H](CC(C)=O)c3ccc(/C=C/C(C)=O)cc3S2(=O)=O)c1	·	20µM	–	?	–	–
O=C1/C(=C/c2cccnc2)CC/C1=C\c1cccnc1	–	–	–	–	–	–
COC(=O)C1=C(C)N(Cc2ccccc2)C(=O)/C1=C\c1ccco1	–	50µM	–	–	?	–[11.6 µM]
O=C(O)C(Cc1ccccc1)N1C(=O)C=CC1=O (configuration not stated)	·	·	·	–	·	–
CC(C)=CC(=O)Oc1ccc(C(=O)N(C)c2ccccc2I)cc1	·	–	–	·	–	·
CC1=Nc2cc(C(=O)NCc3ccccc3Cl)ccc2Sc2c(C)ccc(C)c21	–	–	–	–	–	·
O=C(N/N=C/C(Cl)=C/c1ccc([N+](=O)[O-])cc1)C(=O)Nc1cccc(C(=O)O)c1	?	?	–	50.1µM	–	–
O=C(O)c1c2c(nc3ccccc13)CCCCC2	–	–	–	–	–	–
C(=C\c1nc2ccccc2s1)/c1ccc2c(c1)OCO2	·	–	–	·	–	·
CCN(CC)C(=O)CSc1nc2ccc(NC(=O)CSc3nnc(N)s3)cc2s1	32µM	13µM	–	11µM	?	–
COc1ccc(C=O)cc1COc1ccc(F)cc1F	18µM	?	–	?	–	–
Cc1ccc(NC(=O)Cn2c(=O)n(Cc3nc(C)no3)c(=O)c3cc4c(cc32)OCO4)c(Cl)c1	–	–	–	–	–	·
O=C1C(=O)c2ccccc2C(O)=C1CCCCl	–	14.1µM	?	?	–	–
O=C1NC(c2cccc(Br)c2)=N/C1=C\c1ccco1	44.7µM	25.1µM	–	–	–	–
CC(C)Cn1c(/C=C/c2ccco2)nc2ccccc21	28µM	–	–	–	–	–
COc1ccc2ccccc2c1C(=O)/C=C\c1ccoc1	45µM	?	–	?	–	–
CCCS(=O)(=O)NC(=O)C1(C)CCN(C(=O)c2cccs2)C1 (configuration not stated)	·	·	·	·	·	–
O=C(O)/C(=C\c1ccccc1Cl)c1ccc(S(=O)(=O)N2CCCCC2)s1	?	?	–	50µM	–	–
COC1=CC(=O)c2nc(Cl)ccc2C1=O	·	·	·	·	·	–
CCS(=O)(=O)c1c([N+](=O)[O-])ncn1C	–	–	–	–	–	–
COc1cc(N(C)C)cc(CN(C)CCc2ccc([N+](=O)[O-])cc2)c1O	·	·	·	·	3µM	·
Cc1ccccc1C(=O)Nc1ccccc1C(=O)N1CCC(C)CC1	–	–	89µM	–	–	–
CC(=O)OCC(NC(=O)C(COCc1ccccc1)NC(=O)OC(C)(C)C)C1OC(n2ccc(=O)[nH]c2=O)C(OC(C)=O)C1OC(C)=O (configuration not stated)	·	–	–	·	–	·
CCOc1cc(/C=C2\SC(=S)N(Nc3ccccc3)C2=O)ccc1O	13µM	?	?	?	?	18µM
CC[N+](C)(C)c1ccc(/C=C/c2ccncc2)cc1	·	79µM	?	·	–	·
SMILES	POLB inh	POLI inh	FEN1 inh	POLH inh	Pol kappa inh	WRN inhibitor
Cc1ccc(CNc2nc3ccc(Cl)cc3n3cnnc23)cc1	–	–	–	·	–	·
Cc1cc(C)c2c(=O)c(C#N)coc2c1	44.7µM	?	?	50.1µM	?	56.2µM
C[Si](C)(C)O[Si](C)(C)C	·	·	·	·	–	·
C=C(CN(C)C)C(=O)c1ccc(C)cc1C	·	?	–	–	–	17.8µM
CC1=C/C(=C(\c2ccc(O)c(C)c2)c2ccccc2S(=O)(=O)O)C=CC1=O	?	–	–	–	–	–
Nc1ccc(O)cc1	·	7.08µM	?	·	89.1µM	·
CC(=O)c1cccc(NC(=O)Cn2c(SCC(=O)Nc3ccc(F)cc3)nc3ccccc32)c1	–	–	–	–	–	·
CC(O)(c1cccc(F)c1)c1nc(-c2cccc3cccnc23)cs1 (configuration not stated)	·	·	·	·	·	–
Nc1nc2c(nc(N3CCOCC3)n2COCCO)c(=O)[nH]1	·	–	–	·	–	·
Clc1ccc(/C=C/c2ccc3ccccc3n2)cc1Cl	·	–	?	·	–	·
Cc1ccc(NC(=O)CSc2nc(-c3cccs3)nc3cc(=O)[nH]n23)cc1C	50µM	89µM	–	–	–	·
Cc1ccc(-c2csc(/C(C#N)=C(\O)CCl)n2)cc1	?	?	–	44.7µM	–	–
CCOc1cc(/C=C2\CN(C)C/C(=C\c3ccc(O)c(OCC)c3)C2=O)ccc1O	–	?	–	45µM	–	–[11.6 µM]
O=C(CSCCSCC(=O)c1ccco1)c1ccco1	28.2µM	·	·	·	·	·
COc1cccc(-c2nc(SCc3cccc(Br)c3)n3[nH]c(=O)cc3n2)c1	13µM	?	–	?	–	·
CN(/C=C/C(=C\C=[N+](C)c1ccccc1)OCCCS(=O)(=O)[O-])c1ccccc1	50µM	?	–	–	?	–
CCN(CCCNC(=O)c1cc2c(Cl)nc3ccccc3c2s1)Cc1ccccc1	–	–	?	–	–	·
CN(C)CCOc1nc(-c2ccccc2)nc2c1oc1ccccc12	45µM	?	50µM	?	–	–
CCOc1ccc(-c2cc(C(=O)NCc3cc(C(F)(F)F)cc(C(F)(F)F)c3)[nH]n2)c(C)c1	·	·	·	·	·	–
O=C(O)c1cc(-c2ccc(/C=N/N3C(=O)C4C5C=CC(CC5)C4C3=O)o2)ccc1Cl (configuration not stated)	–	–	–	50µM	–	–
COc1ccc(CNC(=O)Cn2nc3c(cc2=O)CCCC3)cc1	–	–	–	–	–	·
COc1ccc2c([N+](=O)[O-])c(N3CCOCC3)[nH]c2c1	·	·	·	–	·	–
CCOC(=O)c1c(NC(=O)C2c3ccccc3Oc3ccccc32)sc(C)c1CC	–	–	–	–	–	·
